Screening data as filed in PubChem BioAssay.
This is a sample that favours compounds with a hit; in the whole collection about 4.6% have one here.
hcDAF12 agonist = H. contortus DAF-12 nuclear receptor activators, primary screen, cell-based, luminescence, HEK293, lit1-tk-luc reporter. HEK293 hcDAF-12 lit1-tk-luc reporter; 0% DMSO, 100% Δ7-dafachronic acid. activation, % at 6.8 µM. 1.4% of 370,000 active;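 active means activation above the mean of all tested compounds plus 3 SD, cut at about 5.5% in these data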;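 further: 100% = response to 3 µM Δ7-dafachronic acid high control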
Wee1 stabilizer = Wee1 degradation inhibitors, primary screen, cell-based, HeLa, Wee1K328M-luciferase, luminescence. Wee1-like protein kinase (Homo sapiens), P30291. HeLa Luc-Wee1K328M stability; 100% = proteasome inhibitor MG132 effect. reporter increase, % at 5 µM. 1.2% of 220,000 active. AID 1321, 2008;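 active means activation above the mean of all tested compounds plus 3 SD, set per screening run, cut at about 8.8% in these data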;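 further: cells exposed to compound for 20 h before luminescence read; 0% = DMSO alone and 100% = MG132 at 30 µM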
hgDAF12 agonist = H. glycines DAF-12 receptor agonists, primary screen, cell-based, luminescence, HEK293, GAL4 fusion, UAS-luciferase; Nuclear hormone receptor DAF-12 (Heterodera glycines), GAL4 fusion; HEK293 GAL4-hgDAF12 UAS-luciferase reporter, agonist luminescence; normalized to butyrate control; activation, % at 6.8 µM; 1.8% of 370,000 active; AID 687014, 2013;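 active means activation above a cutoff set at the mean of all screened compounds plus 3 SD, cut at about 10% in these data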;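 further: 0% = DMSO wells and 100% = sodium butyrate wells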
DAX1 inh-1 = DAX1 (NR0B1) inhibitors, primary screen, cell-based, HEK293, Gal4-DAX1, luciferase luminescence; AID 504766, 2011; Nuclear receptor subfamily 0 group B member 1 (Homo sapiens), P51843; 0.99% of 340,000 active; HEK293 Gal4-DAX1 luciferase reporter; inhibition, % at 6.75 µM;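 active means inhibition above the mean over all tested compounds plus 3 SD, cut at about 4.2% in these data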;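 further: 0% = DAX1-transfected cells with DMSO and 100% = empty-vector control cells with DMSO; inhibition shows as a rise in luminescence from relieved DAX1 repression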
Target sequence (P51843 207-470 limits assumed): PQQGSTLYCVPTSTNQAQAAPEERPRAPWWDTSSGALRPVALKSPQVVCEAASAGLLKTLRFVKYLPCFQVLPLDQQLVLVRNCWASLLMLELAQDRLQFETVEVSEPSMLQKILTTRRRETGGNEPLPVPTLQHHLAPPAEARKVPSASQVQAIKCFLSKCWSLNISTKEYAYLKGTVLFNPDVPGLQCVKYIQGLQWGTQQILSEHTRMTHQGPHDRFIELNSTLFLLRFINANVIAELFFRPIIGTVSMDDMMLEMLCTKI
DAX1 inh-2 = DAX1 (NR0B1) inhibitors on StAR promoter, primary screen, cell-based, luminescence, SF-1 (NR5A1), full-length DAX-1; AID 652010, 2013; inhibition, % at 6.8 µM; HEK293T StAR-luciferase reporter, SF-1/DAX-1 repression relief; 1.1% of 370,000 active;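 active means inhibition above the mean over all tested compounds plus 3 SD, cut at about 3.6% in these data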;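 further: 0% = DAX-1 cells with DMSO and 100% = cells lacking DAX-1 with DMSO; higher inhibition means more luminescence from relief of DAX-1 repression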
ssDAF12 agonist = S. stercoralis DAF-12 nuclear receptor activators, primary screen, cell-based, luminescence, HEK293, GRIP1 co-expression, lit1-tk-luc | HEK293 ssDAF-12/GRIP1 lit1-tk-luc reporter; % of 3 µM dafachronic acid response | activation, % at 6.8 µM | 1% of 370,000 active | AID 652126, 2013;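 active means activation above the mean over all tested compounds plus 3 SD, cut at about 0.9% in these data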;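 further: 0% = DMSO-only wells and 100% = 3 µM delta7-dafachronic acid wells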
hgDAF12 conf = H. glycines DAF-12 receptor agonists, confirmation, cell-based, luminescence, HEK293, GAL4-LBD fusion | activation, % at 6.8 µM | HEK293 GAL4-hgDAF12 luciferase reporter, agonist mode; percent of butyrate response | AID 743050, 2013 | shares compounds with hgDAF12 agonist | 80% of 3,300 active;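 active means mean activation over triplicate wells above the hit cutoff derived from the earlier primary screen, cut at about 11% in these data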;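 further: 0% = DMSO low control and 100% = 2 mM sodium butyrate high control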
LXR ag 2 = LXR agonists, Gal4 luciferase reporter, confirmation, counter-screen for hgDAF-12 agonist project, cell-based, luminescence, HEK293, H. glycines campaign. shares compounds with hgDAF12 agonist. 24 h. activation, % at 6.8 µM. 3,300 tested, under 10 active;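 active means mean activation of the triplicate above a set limit carried over from the primary screen, none filed active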
* = called active by the depositor; x = not tested or not shown.

SMILES	hcDAF12 agonist	Wee1 stabilizer	hgDAF12 agonist	DAX1 inh-1	DAX1 inh-2	ssDAF12 agonist	hgDAF12 conf	LXR ag 2
CCn1cc(S(=O)(=O)CC(=O)Nc2ccc3c(c2)OCCO3)c2ccccc21	-3	-1	-3	0	-1	-1	x	x
O=C(NCc1ccccc1)C(c1ccc(-c2ccccc2)cc1)N1CCN(c2ccccc2F)CC1 (centres undefined)	1	x	5	x	0	-1	x	x
COc1ccc(C(=O)Cc2ccccc2C(=O)O)cc1	0	x	2	3	0	-1	x	x
O=C(Nc1ccc(-c2cn3ccsc3n2)cc1)C1CCCC1	3	1	16*	1	3	0	18*	1
N/C(=N\OC(=O)COc1cc(Cl)c(Cl)cc1Cl)c1ccccn1	1	3	14*	x	3	-1	12*	1
Nc1ccc(N=Nc2ccccc2)c(N)n1	3	-3	16*	1	4.1*	-1	13*	0
COc1ccc2c(c1OC)C(=O)OC2Nc1nc(-c2cc3ccccc3oc2=O)cs1 (centres undefined)	5	3	18*	0	4.3*	1	17*	1
O=C(Nc1ccc(/C=C/c2nc3ccccc3o2)cc1)c1c(F)cccc1F	3	0	16*	0	0	0	19*	1
O=C(Nc1ccc2c(c1)CCC2)c1cccs1	3	7	16*	1	3	1.2*	17*	1
CCCCn1c(N)c(N(CCOC)C(=O)c2ccc(Br)o2)c(=O)[nH]c1=O	-1	x	3	-1	0	0	x	x
COc1cc(/C=C/c2nc3ccccc3c(=O)[nH]2)ccc1O	3	x	17*	3	3.7*	0	11*	1
CSCCC(NC(=O)c1ccco1)C(=O)NCC1CCCCC1 (centres undefined)	-1	x	1	1	1	-1	x	x
CCc1nc2c(OCCC3CCCCC3)cccn2c1N(C)C(=O)c1ccccc1F	-2	x	-3	x	1	-1	x	x
O=C(Nc1ccc(C(F)(F)F)cc1)OC1CC2CC1[C@H]1CCCCN1C2 (some centres undefined)	-1	x	3	x	-1	-1	x	x
NS(=O)(=O)c1ccc(NC(=O)CSc2nc3c(cnn3-c3ccccn3)c(=O)[nH]2)cc1	2	x	-1	0	1	0	x	x
CCSCC(C)(C)n1[nH]c2ccccc2c1=O	0	x	14*	0	0	-1	-2	0
CC1CC(=O)C(C(C2=C(O)CC(C)CC2=O)c2ccccc2)=C(O)C1 (centres undefined)	-2	x	-1	1	0	0	x	x
CCOC(=O)c1ccc(NC(=O)C2CC3CCC2C3)cc1 (centres undefined)	6.5*	x	14*	x	3	0	17*	1
COc1ccccc1/C=C\C=N\NC(=O)c1ccco1	2	2	2	0	0	-1	x	x
CCc1ccc(-c2csc(NC(=O)Oc3ccccc3)n2)cc1	1	7	15*	1	3	0	6	0
Clc1c(CSc2nc3ccccc3o2)nc2sccn12	5	1	24*	3	4.1*	1	20*	1
O=C(NCCc1ccccc1)c1ccc(Cl)cc1[N+](=O)[O-]	1	x	9	4	2	0	x	x
COc1ccccc1OCC(=O)NCCC1=CCCCC1	-3	0	-2	-1	0	-2	x	x
Cc1ccc(OCC(=O)O/N=C(\N)c2ccccn2)cc1	4	5	15*	3	3.8*	0	14*	0
CCn1nc(C)cc1C(=O)N1CCc2c([nH]c3ccccc23)C1c1cc(F)ccc1F (centres undefined)	6.2*	-1	14*	x	1	1	13*	0
SMILES	hcDAF12 agonist	Wee1 stabilizer	hgDAF12 agonist	DAX1 inh-1	DAX1 inh-2	ssDAF12 agonist	hgDAF12 conf	LXR ag 2
C[C@H]1C2CC(OC(=O)NCCCc3ccccc3)C(C2)[C@H]2CCCCN21 (some centres undefined)	-1	x	6	x	1	0	x	x
CCOC(=O)c1sc(NC(=O)c2sccc2C)cc1C	6.4*	4	17*	3	2	1.2*	17*	1
O=C(NCc1ccccc1)C1(C(=O)C2CC2)CC(c2ccccn2)=NO1 (centres undefined)	1	x	2	x	1	0	x	x
NS(=O)(=O)c1cccc(NC(=O)COC(=O)CCN2C(=O)c3ccccc3C2=O)c1	-2	x	-2	1	1	-1	x	x
COc1ccc(/C=N/NS(=O)(=O)c2ccc(C)cc2)cc1OC(=O)c1ccccc1	-2	1	1	1	0	-1	x	x
O=C(c1cccc(NS(=O)(=O)c2ccc(F)c(F)c2)c1)N1CCCCC1	-1	x	-1	-1	-1	-1	x	x
COc1ccccc1N1CCN(S(=O)(=O)c2ccc3c(c2)CCC(=O)N3)CC1	-2	x	-2	x	-1	-1	x	x
Cc1ccccc1C(=O)Nc1ccccn1	-2	0	4	0	0	-1	x	x
CCc1cc2cc(C(=O)Nc3ccccc3F)sc2s1	6.4*	6	15*	4	3	0	18*	1
Cc1cc(C(=O)NC2CCCCC2)c(C)n1-c1ccc(F)cc1	5.8*	5	14*	0	3	-1	12*	1
CN1CCN(c2ccc(NC(=O)c3ccc(-c4ccccc4F)o3)cc2)CC1	5	x	24*	2	4.4*	1.4*	17*	1
COc1ccc(/C=N/Nc2ncc(Br)cn2)c(OC)c1	1	-2	16*	3	2	0	15*	1
C/C(=N\NC(=O)c1cccs1)c1ccncc1	3	x	15*	4	1	1	1	0
O=C1c2ccccc2C(=O)N1CCc1c[nH]c2ccccc12	2	2	19*	13*	3.6*	1	13*	1
